From the supplement of paper PMC10849652
Of roughly 8,800 targets only a part is listed; those with a hit were picked by preference. About 0.5% of all pairs of compound and target were hits.

How the values were obtained:
Experiment in all cases: log2 fold change, soluble protein after heating vs DMSO (PISA); higher = thermal stabilisation; K562 lysate, 10 uM; active = over 0.2 and 3.5 SD of the protein, either way, in both replicates (recomputed)
[1] = compound: C#Cc1cccc(Nc2ncnc3cc(OCCOC)c(OCCOC)cc23)c1 [erlotinib]
Outline: (§1)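 Dounce homogenisation of K562 pellets in PBS pH 7.4 with 1 mM MgCl2 produced a crude extract, used at 1 mg/mL protein. Exposure to 10 μM compound lasted 30 min, and aliquots were then heated for 3 min across 48°C-58°C, pooled and brought to 0.5% NP-40 at 4°C. The supernatant after 21,000xg for 90 min was quantified by TMTpro 16plex LC-MS/MS with channel sums equalised. Duplicate values are given as log-two fold change in thermal stability relative to solvent controls.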

[2] = compound: C/C(=N\NC(=O)C1=CC(=CC=C1)S(=O)(=O)N2CCOCC2)/C3=C(C=CC(=C3)Cl)O
Outline: as §1

[3] = compound: C1=CC(=CC=C1C2=NC3=C(N2)C=C(C=C3)C(=O)N)OC4=CC=C(C=C4)Cl
Outline: as §1

[4] = compound: C1=CC2=C(C=CC(=C2)/C=C\3/C(=O)NC(=NCC4=CC=CS4)S3)N=C1
Outline: as §1

[5] = compound: C1=CC2=NC=CN=C2C=C1/C=C/3\C(=O)NC(=O)S3
Outline: as §1

[6] = compound: C1=CC=C(C=C1)C2=NC(=C(N2)C3=CC=NC=C3)C4=CC(=C(C=C4)Cl)O
Outline: as §1

[7] = compound: C1=CC=C2C(=C1)C3=NNC4=CC=CC(=C43)C2=O
Outline: as §1

[8] = compound: C1CCN(C1)C(=O)NC2=CC=CC(=C2)NC3=NC=C(C(=N3)NCCC4=CN=CN4)Br
Outline: as §1

[9] = compound: C1CN(CCC1(CC2=CC=C(C=C2)Cl)N)C3=NC=NC4=C3C=CN4
Outline: as §1

[10] = compound: C1COCCN1CCN2C3=CC=CC=C3N=C2NC(=O)C4=CC(=CC=C4)[N+](=O)[O-] [IRAK-1-4 Inhibitor I]
Outline: as §1

Measured: log2 fold change

TPM4 isoform 2 (UniProt P67936)
inactive: [1] -0.06 | [2] 0.011 | [3] -0.048 | [4] 0.067 | [5] 0.002 | [6] 0.024 | [7] -0.016 | [8] 0.016 | [9] -0.015 | [10] -0.022

TECR (UniProt Q9NZ01)
inactive: [1] 0.024 | [2] -0.029 | [3] -0.113 | [4] 0.019 | [5] 0.083 | [6] -0.013 | [7] -0.066 | [8] -0.008 | [9] 0.028 | [10] 0.038

TRAF2 isoform 2 (UniProt Q12933)
inactive: [1] 0.026 | [2] -0.002 | [3] 0.008 | [4] 0.013 | [5] -0.016 | [6] -0.01 | [7] -0.015 | [8] -0.008 | [9] 0.029 | [10] 0.033

TELO2 (UniProt Q9Y4R8)
inactive: [1] 0.023 | [2] 0.006 | [3] -0.035 | [4] 0.025 | [5] 0.048 | [6] 0 | [7] 0.011 | [8] -0.031 | [9] 0.002 | [10] 0.009

TRMT12 (UniProt Q53H54)
UniProt Q53H54, sequence (Q53H54 whole entry, looked up): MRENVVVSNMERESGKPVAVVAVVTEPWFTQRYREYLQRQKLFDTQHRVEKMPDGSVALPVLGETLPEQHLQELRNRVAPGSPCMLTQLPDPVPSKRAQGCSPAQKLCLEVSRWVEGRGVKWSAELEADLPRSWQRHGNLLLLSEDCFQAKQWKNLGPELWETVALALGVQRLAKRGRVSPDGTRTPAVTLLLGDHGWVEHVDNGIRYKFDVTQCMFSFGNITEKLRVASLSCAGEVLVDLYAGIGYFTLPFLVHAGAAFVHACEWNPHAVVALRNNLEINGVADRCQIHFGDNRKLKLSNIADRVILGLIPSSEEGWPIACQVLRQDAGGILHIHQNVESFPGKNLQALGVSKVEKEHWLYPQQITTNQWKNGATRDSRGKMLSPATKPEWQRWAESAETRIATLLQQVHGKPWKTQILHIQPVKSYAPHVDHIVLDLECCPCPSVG
inactive: [1] 0.065 | [2] 0.01 | [3] 0.018 | [4] 0.058 | [5] -0.044 | [6] 0.106 | [7] -0.047 | [8] -0.064 | [9] 0.07 | [10] -0.03

TUBGCP3 (UniProt Q96CW5)
UniProt Q96CW5, sequence (Q96CW5 whole entry, looked up): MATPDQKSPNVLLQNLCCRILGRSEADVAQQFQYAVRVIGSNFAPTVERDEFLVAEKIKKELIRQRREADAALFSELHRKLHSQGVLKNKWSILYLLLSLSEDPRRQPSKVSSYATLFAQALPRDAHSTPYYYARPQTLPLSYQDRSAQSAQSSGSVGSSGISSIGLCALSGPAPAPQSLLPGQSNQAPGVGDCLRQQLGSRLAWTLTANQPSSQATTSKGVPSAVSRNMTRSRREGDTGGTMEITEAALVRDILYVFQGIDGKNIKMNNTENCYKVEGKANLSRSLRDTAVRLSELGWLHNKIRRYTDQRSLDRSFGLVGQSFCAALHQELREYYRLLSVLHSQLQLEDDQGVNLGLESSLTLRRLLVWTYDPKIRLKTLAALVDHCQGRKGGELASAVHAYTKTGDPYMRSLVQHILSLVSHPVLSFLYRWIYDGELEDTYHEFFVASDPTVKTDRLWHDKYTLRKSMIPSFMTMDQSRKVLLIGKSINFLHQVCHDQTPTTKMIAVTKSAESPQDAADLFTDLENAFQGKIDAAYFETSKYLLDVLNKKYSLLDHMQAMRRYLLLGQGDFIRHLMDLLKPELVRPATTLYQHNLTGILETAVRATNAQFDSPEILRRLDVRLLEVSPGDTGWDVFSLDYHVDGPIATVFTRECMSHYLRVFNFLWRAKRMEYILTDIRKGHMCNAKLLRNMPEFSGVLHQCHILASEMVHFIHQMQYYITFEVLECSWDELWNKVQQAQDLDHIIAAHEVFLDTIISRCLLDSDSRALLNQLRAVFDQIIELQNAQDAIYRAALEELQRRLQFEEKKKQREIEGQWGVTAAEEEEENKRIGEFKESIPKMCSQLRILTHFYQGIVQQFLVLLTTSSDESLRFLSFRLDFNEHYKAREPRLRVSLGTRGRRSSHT
inactive: [1] -0.035 | [2] 0.021 | [3] -0.054 | [4] 0.044 | [5] 0.02 | [6] -0.039 | [7] 0.012 | [8] -0.044 | [9] -0.019 | [10] -0.054

TERF2IP (UniProt Q9NYB0)
inactive: [1] -0.003 | [2] 0.025 | [3] 0.03 | [4] -0.054 | [5] -0.023 | [6] -0.001 | [7] 0.005 | [8] 0.019 | [9] 0.029 | [10] 0.009

TGOLN2 isoform 7 (UniProt O43493)
inactive: [1] -0.108 | [2] 0.007 | [3] 0 | [4] 0.022 | [5] -0.036 | [6] -0.021 | [7] 0.012 | [8] -0.025 | [9] 0.011 | [10] 0.029

TUBAL3 (UniProt A6NHL2)
inactive: [1] -0.018 | [2] -0.01 | [3] -0.076 | [4] -0.114 | [5] -0.004 | [6] -0.011 | [7] -0.134 | [8] -0.025 | [9] 0.037 | [10] 0.078

UGDH (UniProt O60701)
inactive: [1] 0.002 | [2] 0.046 | [3] -0.02 | [4] -0.009 | [5] 0.02 | [6] -0.041 | [7] -0.051 | [8] -0.004 | [9] -0.052 | [10] -0.053

TSPAN13 (UniProt O95857)
UniProt O95857, sequence (O95857 whole entry, looked up): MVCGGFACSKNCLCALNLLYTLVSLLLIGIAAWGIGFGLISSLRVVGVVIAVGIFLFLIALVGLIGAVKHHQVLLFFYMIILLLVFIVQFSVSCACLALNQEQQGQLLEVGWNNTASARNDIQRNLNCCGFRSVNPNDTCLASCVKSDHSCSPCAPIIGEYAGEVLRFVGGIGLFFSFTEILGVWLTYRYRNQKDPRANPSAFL
inactive: [1] 0.002 | [2] 0.053 | [3] 0.06 | [4] 0.003 | [5] -0.002 | [6] 0.008 | [7] -0.167 | [8] 0.202 | [9] -0.053 | [10] -0.051

TUBE1 (UniProt Q9UJT0)
inactive: [1] 0.051 | [2] -0.267 | [3] 0.095 | [4] -0.059 | [5] -0.063 | [6] -0.078 | [7] -0.033 | [8] -0.113 | [9] 0.047 | [10] 0.023

UBAP2L isoform 5 (UniProt Q14157)
inactive: [1] -0.021 | [2] -0.019 | [3] 0.035 | [4] 0.008 | [5] 0.027 | [6] -0.184 | [7] 0.065 | [8] 0.009 | [9] -0.023 | [10] 0.065

TXNIP (UniProt Q9H3M7)
inactive: [1] 0.036 | [2] -0.165 | [3] -0.057 | [4] -0.045 | [5] -0.001 | [6] -0.003 | [7] 0.048 | [8] -0.042 | [9] 0.017 | [10] 0.041

TOE1 (UniProt Q96GM8)
inactive: [1] -0.035 | [2] -0.064 | [3] 0.006 | [4] 0.036 | [5] 0.054 | [6] -0.021 | [7] -0.024 | [8] 0 | [9] -0.035 | [10] -0.021

TUBB2A (UniProt Q13885)
inactive: [1] 0.008 | [2] 0.04 | [3] 0.004 | [4] -0.021 | [5] -0.028 | [6] -0.008 | [7] -0.03 | [8] 0.014 | [9] 0.026 | [10] 0.019

TUBGCP2 isoform 4 (UniProt Q9BSJ2)
inactive: [1] 0.036 | [2] -0.048 | [3] 0.012 | [4] 0.025 | [5] 0.014 | [6] -0.005 | [7] -0.029 | [8] -0.014 | [9] 0.004 | [10] -0.041

TMEM161B (UniProt Q8NDZ6)
inactive: [1] 0.051 | [2] -0.08 | [3] -0.017 | [4] 0.174 | [5] 0.007 | [6] -0.068 | [7] -0.133 | [8] 0.052 | [9] -0.01 | [10] 0.09

TRIM44 (UniProt Q96DX7)
inactive: [1] -0.066 | [2] 0.067 | [3] -0.016 | [4] -0.037 | [5] 0.057 | [6] -0.013 | [7] -0.038 | [8] 0.053 | [9] 0.072 | [10] 0.043

TMEM263 (UniProt Q8WUH6)
inactive: [1] -0.114 | [2] -0.104 | [3] 0.273 | [4] -0.119 | [5] -0.022 | [6] -0.05 | [7] -0.012 | [8] -0.006 | [9] 0.095 | [10] 0.026

TFIP11 (UniProt Q9UBB9)
UniProt Q9UBB9, sequence (Q9UBB9 whole entry, looked up): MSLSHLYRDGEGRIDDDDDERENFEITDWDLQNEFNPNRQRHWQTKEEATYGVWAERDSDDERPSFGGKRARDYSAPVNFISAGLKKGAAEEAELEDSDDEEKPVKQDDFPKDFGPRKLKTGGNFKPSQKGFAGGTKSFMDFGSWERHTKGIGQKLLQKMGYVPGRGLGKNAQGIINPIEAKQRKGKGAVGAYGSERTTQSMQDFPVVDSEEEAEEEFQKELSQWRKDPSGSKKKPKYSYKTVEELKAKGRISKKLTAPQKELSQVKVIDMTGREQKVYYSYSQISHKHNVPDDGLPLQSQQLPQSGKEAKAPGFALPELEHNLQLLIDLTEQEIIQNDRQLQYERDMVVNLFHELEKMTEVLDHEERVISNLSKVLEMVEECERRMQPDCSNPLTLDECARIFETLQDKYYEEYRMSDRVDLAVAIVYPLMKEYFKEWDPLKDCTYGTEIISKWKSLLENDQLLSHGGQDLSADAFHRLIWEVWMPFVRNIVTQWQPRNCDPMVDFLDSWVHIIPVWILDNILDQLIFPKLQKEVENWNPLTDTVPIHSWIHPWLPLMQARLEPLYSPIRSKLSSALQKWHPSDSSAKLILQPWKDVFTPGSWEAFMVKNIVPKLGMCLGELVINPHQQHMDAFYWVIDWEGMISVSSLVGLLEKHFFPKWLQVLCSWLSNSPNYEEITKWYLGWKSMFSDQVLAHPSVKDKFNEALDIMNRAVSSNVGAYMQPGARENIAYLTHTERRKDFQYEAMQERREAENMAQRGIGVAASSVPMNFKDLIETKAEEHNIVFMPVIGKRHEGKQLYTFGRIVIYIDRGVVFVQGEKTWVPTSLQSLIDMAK
inactive: [1] -0.026 | [2] -0.099 | [3] -0.082 | [4] -0.025 | [5] -0.027 | [6] 0.023 | [7] -0.036 | [8] -0.008 | [9] 0.074 | [10] -0.016

UCHL5 isoform 3 (UniProt Q9Y5K5)
inactive: [1] -0.015 | [2] -0.012 | [3] 0.015 | [4] -0.018 | [5] 0.01 | [6] -0.005 | [7] 0.001 | [8] 0 | [9] -0.014 | [10] -0.018

TRIM25 (UniProt Q14258)
inactive: [1] -0.01 | [2] -0.024 | [3] 0.028 | [4] -0.004 | [5] -0.028 | [6] 0.032 | [7] 0.008 | [8] 0.064 | [9] 0.021 | [10] -0.009

TTF2 (UniProt Q9UNY4)
UniProt Q9UNY4, sequence (Q9UNY4 whole entry, looked up): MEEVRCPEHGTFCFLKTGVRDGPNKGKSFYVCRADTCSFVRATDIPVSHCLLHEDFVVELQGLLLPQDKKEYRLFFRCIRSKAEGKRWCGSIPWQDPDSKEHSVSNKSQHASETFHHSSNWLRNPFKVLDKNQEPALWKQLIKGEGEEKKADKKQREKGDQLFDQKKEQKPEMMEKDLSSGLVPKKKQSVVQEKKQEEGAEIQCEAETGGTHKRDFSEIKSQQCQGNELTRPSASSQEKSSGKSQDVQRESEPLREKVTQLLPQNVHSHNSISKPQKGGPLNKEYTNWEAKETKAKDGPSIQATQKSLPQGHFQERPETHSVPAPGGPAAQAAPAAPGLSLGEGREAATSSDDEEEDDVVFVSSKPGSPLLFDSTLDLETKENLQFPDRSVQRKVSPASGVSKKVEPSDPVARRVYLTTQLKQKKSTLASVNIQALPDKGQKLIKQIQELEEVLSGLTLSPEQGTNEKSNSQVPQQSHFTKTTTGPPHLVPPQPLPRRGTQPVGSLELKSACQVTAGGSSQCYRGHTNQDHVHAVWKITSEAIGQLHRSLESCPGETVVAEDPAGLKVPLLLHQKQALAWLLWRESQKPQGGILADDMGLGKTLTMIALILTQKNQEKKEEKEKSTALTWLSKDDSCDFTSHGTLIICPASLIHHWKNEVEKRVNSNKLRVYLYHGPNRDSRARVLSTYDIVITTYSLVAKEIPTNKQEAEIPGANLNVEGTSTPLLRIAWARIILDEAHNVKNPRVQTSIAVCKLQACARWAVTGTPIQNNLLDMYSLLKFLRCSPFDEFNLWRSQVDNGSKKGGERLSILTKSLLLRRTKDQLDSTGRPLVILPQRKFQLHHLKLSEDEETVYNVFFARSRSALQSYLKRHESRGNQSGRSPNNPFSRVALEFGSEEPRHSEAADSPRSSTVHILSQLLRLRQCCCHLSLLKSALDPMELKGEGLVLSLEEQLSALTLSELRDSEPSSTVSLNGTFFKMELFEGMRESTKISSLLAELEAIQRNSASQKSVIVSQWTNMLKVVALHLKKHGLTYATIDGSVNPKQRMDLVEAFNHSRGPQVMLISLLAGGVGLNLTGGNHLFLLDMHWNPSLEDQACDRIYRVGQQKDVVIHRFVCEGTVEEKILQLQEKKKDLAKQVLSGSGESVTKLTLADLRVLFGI
inactive: [1] 0.043 | [2] -0.003 | [3] 0.063 | [4] -0.001 | [5] -0.026 | [6] 0.042 | [7] -0.046 | [8] 0.039 | [9] 0.032 | [10] -0.006

TTC27 (UniProt Q6P3X3)
inactive: [1] 0.017 | [2] 0.018 | [3] -0.043 | [4] 0.004 | [5] 0.007 | [6] -0.014 | [7] -0.028 | [8] -0.015 | [9] 0.006 | [10] -0.013

TCF3 (UniProt P15923)
inactive: [1] 0.027 | [2] -0.028 | [3] 0.067 | [4] 0.004 | [5] 0.016 | [6] 0.011 | [7] 0.07 | [8] -0.005 | [9] 0.022 | [10] 0.04

TTI2 (UniProt Q6NXR4)
inactive: [1] -0.003 | [2] 0.037 | [3] 0.023 | [4] 0.047 | [5] 0.013 | [6] 0.012 | [7] -0.015 | [8] -0.028 | [9] 0.007 | [10] 0.014

TTC12 isoform 2 (UniProt Q9H892)
UniProt Q9H892, sequence (Q9H892 whole entry, looked up): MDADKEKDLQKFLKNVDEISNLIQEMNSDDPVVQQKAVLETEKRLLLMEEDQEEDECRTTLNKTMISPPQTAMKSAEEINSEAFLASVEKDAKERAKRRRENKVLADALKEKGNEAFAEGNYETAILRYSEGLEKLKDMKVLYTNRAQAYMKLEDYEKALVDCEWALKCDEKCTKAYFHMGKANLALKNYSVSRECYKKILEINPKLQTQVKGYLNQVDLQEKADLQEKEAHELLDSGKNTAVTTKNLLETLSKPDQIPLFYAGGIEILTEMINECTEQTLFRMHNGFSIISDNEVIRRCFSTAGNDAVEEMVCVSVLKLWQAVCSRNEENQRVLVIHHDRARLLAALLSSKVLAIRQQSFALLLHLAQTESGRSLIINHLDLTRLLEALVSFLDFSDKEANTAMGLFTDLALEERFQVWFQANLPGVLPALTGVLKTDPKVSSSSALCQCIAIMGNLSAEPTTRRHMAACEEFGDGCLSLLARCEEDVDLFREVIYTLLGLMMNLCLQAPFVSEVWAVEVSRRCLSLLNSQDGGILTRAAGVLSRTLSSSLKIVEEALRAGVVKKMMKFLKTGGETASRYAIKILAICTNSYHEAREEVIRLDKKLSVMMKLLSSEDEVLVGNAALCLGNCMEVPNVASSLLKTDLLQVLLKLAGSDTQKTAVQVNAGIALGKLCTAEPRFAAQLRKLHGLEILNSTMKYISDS
inactive: [1] 0.066 | [2] -0.051 | [3] 0.055 | [4] 0.007 | [5] -0.081 | [6] -0.037 | [7] -0.019 | [8] -0.006 | [9] 0.034 | [10] 0.231

UBTF (UniProt P17480)
UniProt P17480, sequence (P17480 whole entry, looked up): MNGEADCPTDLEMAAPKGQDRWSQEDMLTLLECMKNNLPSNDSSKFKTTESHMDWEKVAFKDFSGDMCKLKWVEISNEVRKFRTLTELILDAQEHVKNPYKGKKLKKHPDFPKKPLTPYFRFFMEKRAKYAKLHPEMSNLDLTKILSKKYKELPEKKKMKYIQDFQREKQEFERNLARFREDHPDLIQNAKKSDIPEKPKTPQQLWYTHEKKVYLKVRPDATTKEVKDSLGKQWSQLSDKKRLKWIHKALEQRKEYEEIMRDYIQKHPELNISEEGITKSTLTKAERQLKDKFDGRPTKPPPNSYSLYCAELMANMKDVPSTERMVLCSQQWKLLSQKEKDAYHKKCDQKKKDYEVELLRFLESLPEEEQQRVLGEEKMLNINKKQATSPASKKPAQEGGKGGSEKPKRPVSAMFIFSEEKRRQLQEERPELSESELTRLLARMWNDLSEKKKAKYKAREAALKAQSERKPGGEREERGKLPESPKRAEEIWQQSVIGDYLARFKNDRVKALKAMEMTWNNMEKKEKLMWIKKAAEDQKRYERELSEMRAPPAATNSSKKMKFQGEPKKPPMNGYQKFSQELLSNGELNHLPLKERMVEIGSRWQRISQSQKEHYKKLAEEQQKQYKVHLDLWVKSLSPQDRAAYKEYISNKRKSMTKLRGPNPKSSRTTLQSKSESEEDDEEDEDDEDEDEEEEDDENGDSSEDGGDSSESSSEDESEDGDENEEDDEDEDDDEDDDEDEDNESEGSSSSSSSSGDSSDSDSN
inactive: [1] 0.02 | [2] 0.015 | [3] 0.018 | [4] 0.03 | [5] -0.009 | [6] 0.002 | [7] 0.027 | [8] 0.009 | [9] -0.022 | [10] -0.024

TUT4 (UniProt Q5TAX3)
inactive: [1] -0.009 | [2] -0.048 | [3] -0.014 | [4] -0.062 | [5] -0.054 | [6] -0.004 | [7] -0.021 | [8] -0.029 | [9] 0.019 | [10] 0.023

TTC37 (UniProt Q6PGP7)
inactive: [1] 0.05 | [2] -0.148 | [3] 0.07 | [4] -0.014 | [5] -0.069 | [6] -0.187 | [7] -0.068 | [10] 0.051
